The nature of assay [1]: inhibitors of PAF-induced NFkB signaling in CF airway cells, dose response, cell-based, uHTS hits, panel, cytotoxicity readout (AID 624344). Conditions: CF bronchial epithelial cells, PAF-induced NFkB reporter inhibition, with PAF, run 1; at 79 µM (top of the series) unless noted.
Assay in assay [2]: as above
Particulars: CF bronchial epithelial cells, PAF-induced NFkB reporter inhibition, with PAF, run 2; at 79 µM (top of the series) unless noted.

The structures appear in SMILES notation.

As usually defined, the inhibition is the drop in the measured response relative to a control, in per cent. For `COc1ccc(-c2nc(N3CCOCC3)nc3n[nH]c(N)c23)cc1`, the inhibition came out at 117% in assay [1] and 104% in assay [2].
For `O=C(Nc1nnc(C(F)(F)F)s1)c1ccc(Br)s1`, the figures for the inhibition in assay [1] and in assay [2] were 114% and 74.5%, respectively.
For `CCN1CCN(Cc2ccc(NC(=O)c3ccc(C)c(NC(=O)c4ccc5n[nH]nc5c4)c3)cc2C(F)(F)F)CC1`, the inhibition in assay [1] was 101%; in assay [2], 111%.
Consider `Cc1cccc(N=c2oc3cc(O)ccc3cc2C(N)=O)c1`, for which the inhibition was 87.7% in assay [1] and 80% in assay [2].
The like results for `COc1ccccc1NS(=O)(=O)c1cccc(-n2c(O)c(C=Nc3ccccc3C(=O)O)c3ccccc3c2=O)c1` were, in that order, 105% and 85%.
Turning to `COc1ccc(-n2nc(C(=O)NCC(=O)Nc3cc(OC)c(OC)c(OC)c3)c3ccccc3c2=O)cc1OC`, the inhibition in assay [1] amounted to 102%; in assay [2], 101%.
Take `COc1cc(NC(=O)c2csc(-c3ccncc3)n2)cc(C(=O)Nc2cccc(C(F)(F)F)c2)c1`: the inhibition is 102% in assay [1] and 105% in assay [2].
The like results for `O=S1(=O)CCC(NC(=S)SCCOc2ccccc2)C1` (stereo not given) were, in that order, 99.3% and 108%.
The like results for `CC(C)c1ccccc1NC(=O)COC(=O)c1c2c(nc3ccccc13)CCN(Cc1ccccc1)C2` were, in that order, 76.4% and 90.6%.
The like results for `Nc1ncnc2c1c(-c1ccc(Oc3ccccc3)cc1)cn2C1CCCC1` were, in that order, 114% and 94.1%.
For `O=C(NCc1ccco1)c1nc2c(nnn2Cc2ccccc2Cl)c(=O)[nH]1`, the inhibition in assay [1] stood at 115%; in assay [2] it was 107%.
For the compound `COc1cccc(Nc2ncnc3ccc(Br)cc23)c1`, the inhibition in assay [1] was found to be 119%; in assay [2], 105%.
Regarding `CN(C)c1ccc(Nc2ncnc3ccc(Br)cc23)cc1`, the inhibition was determined as 104% in assay [1] and 118% in assay [2].
Take `C[C@@H]1CN([C@H](C)CO)C(=O)c2cc(NC(=O)Nc3ccc(C(F)(F)F)cc3)ccc2O[C@H]1CN(C)S(=O)(=O)c1cccs1`: the inhibition stood at 113% in assay [1] and 96.8% in assay [2].
As to `COc1ccc(CN2C[C@H]3CCCN3c3cc(Br)ccc3S2(=O)=O)cc1`, the inhibition in assay [1] amounted to 74.6%; in assay [2], 92.2%.
The like results for `COc1cc(-c2cc(C(=O)Nc3ccc(S(=O)(=O)NCc4ccco4)cc3)c3ccccc3n2)cc(OC)c1OC` were, in that order, 109% and 102%.
In the case of `CCN(c1ccc(OC)cc1)c1ncnc2nc[nH]c12`, the inhibition in assay [1] worked out at 108%; in assay [2], 98%.
The like results for `CC(C)c1nc(Cl)c(C#N)c2c1CCCC2` were, in that order, 96.5% and 112%.
Take `Cc1ccc(Cl)cc1-c1cc(C(=O)NCc2cc(C(F)(F)F)cc(C(F)(F)F)c2)[nH]n1`: the inhibition in assay [1] amounted to 84.9%; in assay [2], 96.5%.
In the case of `CCC1(O)C(=O)OCc2c1cc1n(c2=O)Cc2cc3cc(O)ccc3nc2-1` (stereo not given), the results for the inhibition in assay [1] and in assay [2] were 106% and 88.8%, respectively.
On to `COc1ccc(C(=O)Nc2cccc(NC(=O)c3ccc(OC)c(OC)c3)n2)cc1OC`, for which the figures for the inhibition in assay [1] and in assay [2] were 106% and 102%, respectively.
Take `O=C(OC1CCOC1=O)c1ccccc1C(=O)c1ccc(Cl)c([N+](=O)[O-])c1` (stereo not given): the inhibition in assay [1] worked out at 98.5%; in assay [2], 105%.
As to `Cc1cccc(N2CCN(C(=O)c3[nH]c(C(F)(F)F)nc3-c3ccccc3)CC2)c1C`, the figures for the inhibition in assay [1] and in assay [2] were 91.2% and 103%, respectively.
The like results for `C=C(c1ccc2nc(NC(=O)OC)[nH]c2c1)c1cccs1` were, in that order, 101% and 110%.
For `CC1CCc2sc3ncnc(N4CCOCC4)c3c2C1` (stereo not given), the results for the inhibition in assay [1] and in assay [2] were 112% and 101%, respectively.
Turning to `CCOC(=O)c1c(C)cc2c(CO)n[nH]c(=O)c2c1C`, the inhibition in assay [1] amounted to 104%; in assay [2], 95.8%.
`COc1ccc(-n2ncc3c(N4CCN(Cc5ccccc5)CC4)ncnc32)cc1`: the inhibition came out at 113% in assay [1] and 102% in assay [2].
Turning to `O=C(/C=C/c1cccs1)Nc1cccc(NC(=O)/C=C/c2cccs2)n1`, the inhibition was 97.2% in assay [1] and 96.4% in assay [2].
For the compound `Cn1c(Sc2ccc(Cl)cc2)c(C=O)c2ccccc21`, the inhibition in assay [1] was determined as 119%; in assay [2] it was 107%.
As for `ON=C1c2ccccc2-c2cc(Br)ccc21`, the values for the inhibition in assay [1] and in assay [2] were 117% and 106%, respectively.

The values above are taken from PubChem BioAssay.
